Laboratory results reported in PubChem BioAssay.
A number with no mark means an inactive call. Calls of active or inactive are those of the source.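 The calls were made as follows: active = inhibition above the hit cutoff set in the earlier primary screen (cut at about 27% in these data); inactive = the rest.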

The compounds below were run against Protein phosphatase methylesterase 1 (Homo sapiens) (UniProt Q9Y570) (assay: PME-1 inhibitor activity retest, confirmation, biochemical, fluorescence polarization, FP-Rh probe, triplicate (AID 2171;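 also: 0% = enzyme with DMSO and 100% = wells lacking PME-1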)). Settings: recombinant PME-1, FP-Rh probe fluorescence polarization; at 5.9 µM; hits give high values.
Protein phosphatase methylesterase 1 (Homo sapiens), sequence (Q9Y570 whole entry, looked up): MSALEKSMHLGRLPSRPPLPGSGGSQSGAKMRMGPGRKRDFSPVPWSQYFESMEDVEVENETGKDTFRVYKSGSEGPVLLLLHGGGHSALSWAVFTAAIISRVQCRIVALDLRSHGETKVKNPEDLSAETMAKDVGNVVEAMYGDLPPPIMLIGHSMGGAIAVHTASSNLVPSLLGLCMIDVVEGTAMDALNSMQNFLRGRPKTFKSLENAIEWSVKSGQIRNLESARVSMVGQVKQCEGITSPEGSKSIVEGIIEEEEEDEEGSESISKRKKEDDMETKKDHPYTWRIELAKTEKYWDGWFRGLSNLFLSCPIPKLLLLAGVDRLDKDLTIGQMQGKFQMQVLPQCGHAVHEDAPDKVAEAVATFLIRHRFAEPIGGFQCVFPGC
`COC(=O)c1ccc(NC(=O)Nc2ccc(OC)cc2)cc1` was tested, and the inhibition was 23.2%. `Cc1ccc(-c2ccccc2NC(=O)CS(=O)CC(=O)Nc2ccc(C)c(Cl)c2)o1` (stereo not given) showed an inhibition of 0.73%. Work on `c1ccc(-c2ccc(C3CCCN3)cc2)cc1` (stereo not given) yielded an inhibition of 0.67%. With `Cc1ccc(-n2c(O)c(/C=N/Nc3ccc(S(=O)(=O)N4CCOCC4)cc3[N+](=O)[O-])c3ccccc3c2=O)c(C)c1` the inhibition was 37.9% (active). Compound `S=C(Nc1ccc(N2CCOCC2)cc1)Nc1ccc2nc(-c3ccco3)c(-c3ccco3)nc2c1` has an inhibition of 24.7%. `Cc1cc(C(C#N)c2ccc(Cl)cc2)c(Cl)cc1NC(=O)c1cc(I)cc(I)c1O` (stereo not given) was tested, and the inhibition was 47.6% (active). With `Fc1ccc2nc(Nc3nc4cc5c(cc4s3)OCO5)sc2c1` the inhibition was 2.53%. Work on `Cc1cc2nc3ccc(N(C)C)cc3nc2cc1N` yielded an inhibition of 20%. Work on `Nc1nonc1-n1nnc(C(=O)N/N=C/c2c[nH]c3ccccc23)c1-c1ccccc1` yielded an inhibition of 25.4%. For `CCCC(=O)NC(c1ccccc1Cl)c1c(O)ccc2ccccc12` (stereo not given), the inhibition was 58.5% (active). For `CC(=O)N1CCN(c2ccc(NC(=S)NC(=O)COc3ccc(C(C)(C)C)cc3)cc2)CC1`, the inhibition was 26.1%. In the case of `Cc1c(C(=O)O)cccc1-c1ccc(/C=N/Nc2ccc(Br)cc2)o1`, the inhibition was 39.6% (active). Work on `CCCCn1c(NC(=O)c2ccccc2Cl)c(C#N)c2nc3ccccc3nc21` yielded an inhibition of 19.9%. For `COc1cc(/C=C2\CCC/C(=C\c3ccc(O)c(OC)c3)C2=O)ccc1O`, the inhibition was 39.5% (active). With `COc1ccc(-c2cc(-c3cc(OC)ccc3O)[nH]n2)cc1` the inhibition was 71% (active). In the case of `CCc1ccc2[nH]c(O)c(N=NC3=NC(=O)CS3)c2c1`, the inhibition was 44% (active). For `CCc1cc(/C(Cc2ccc3ccccc3n2)=N\O)c(O)cc1O`, the inhibition was 30.8% (active). `Cc1ccccc1OCC(=O)NC(=S)Nc1cccc2cc(O)ccc12` gave an inhibition of 20.7%. For `CCOc1ccc(NC(=S)NNc2ccnc3cc(Cl)ccc23)cc1`, the inhibition was 28.3% (active). `CCCCN(CCCC)CCNC(=O)c1cn(CC)c2ccc(S(=O)(=O)N(C)C3CCCCC3)cc2c1=O` was tested, and the inhibition was 85% (active). For `CN(C)S(=O)(=O)c1cccc(NC(=S)NNC(=O)c2cc3ccccc3cc2O)c1`, the inhibition was -1.97%. In the case of `Cc1ccc2nsnc2c1NS(=O)(=O)c1c(C)ccc2nsnc12`, the inhibition was 22.3%. For `Cc1sc2ncnc(OCC(=O)N3CCN(S(=O)(=O)c4ccc(Cl)cc4)CC3)c2c1C`, the inhibition was 11.1%. Work on `COc1ccc(C)cc1NC(=O)NNC(=O)c1cc2ccccc2cc1O` yielded an inhibition of 16.4%. `Cc1ccc2[nH]c3c(N4CCc5ccccc5C4)ncnc3c2c1` was tested, and the inhibition was 30.5% (active). Work on `CCOC(=O)c1c(C)[nH]c(C2=NNC(=Nc3ccc(OCC)cc3)SC2)c1C` yielded an inhibition of 18.9%. `Cc1ccc(C)c(-n2c3nc(=O)[nH]c(=O)c-3cc3cc([N+](=O)[O-])ccc32)c1` showed an inhibition of 24.5%. For `CCNc1cc(O)ccc1C`, the inhibition was 2.02%. For `Cc1cc(NC(=O)CSc2nc3ccccc3c(=O)n2C2CCCC2)no1`, the inhibition was 3.59%. `Cc1[nH]c2c(C)cccc2c1CCNC(=O)c1ccc2c(c1[N+](=O)[O-])C(=O)c1ccccc1C2=O` was tested, and the inhibition was 75.1% (active). `COc1cc2c(C#N)c(N3CCc4ccccc4C3)nc(N)c2c(N)n1` was tested, and the inhibition was 32.4% (active). With `N#C/C(=C\c1ccc(O)c(O)c1)C(=O)Nc1cccc2ncccc12` the inhibition was -29.9%. With `CCCOc1ccc(C2Nc3cccc4cccc(c34)N2)cc1` the inhibition was 38.3% (active). `O=C(NNc1c2ccccc2nc2ccccc12)c1ccccc1O` was tested, and the inhibition was 65.5% (active). Work on `Cc1ccc(NC(=S)NC(=O)c2ccc(-c3ccc(Cl)cc3)o2)c(O)c1` yielded an inhibition of 22.9%. In the case of `O=C1C(CSCc2ccccc2)NC(=S)N1c1ccccc1` (stereo not given), the inhibition was 5.6%. `CC(C)Oc1ccc(CCC(=O)N/N=C/c2ccc3c(c2)OCO3)cc1` showed an inhibition of 4.01%. `Oc1nc(Nc2ccccc2)sc1/C=C1\C=Nc2ccccc21` gave an inhibition of -2.4%. For `C=CCc1cccc(/C=N/NC(=O)CNc2cccc3ccccc23)c1O`, the inhibition was 17.8%. In the case of `Cc1nc2ccccc2nc1N/N=C/c1ccc(O)cc1O`, the inhibition was 36.4% (active).
